HT1080 IDH1KD tx: qHTS for induction of synthetic lethality in tumor cells producing 2HG: qHTS for the HT-1080-IDH1KD cell line | Potency, µM (series often up to 46.1 µM), usual class: cytotoxic | 2% of 360,000 active | HT-1080 IDH1 knockdown viability, ATP luminescence, 48 h
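HT-1080-IDH1KD cells (IDH1 knocked down), 750/well in RPMI with 5% FBS, treated with compound 48 h at 37 degrees C. Viability by CellTiter-Glo luminescence, normalised to DMSO and no-cell wells; concentration-response curves classed.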
KB-3-1 cytotox: qHTS assay for MDR1-selective chemotherapeutics: Primary screen using the parental adenocarcinoma cell KB-3-1; KB-3-1 viability, CellTiter-Glo ATP luminescence, 72 h; Potency, µM (series often up to 46.1 µM), most hits filed as cytotoxic; 1.4% of 400,000 active; AID 1347075, 2019; further: nearly all actives have a fitted effect of over 60% in size
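KB-3-1 parental drug-naive adenocarcinoma cells in DMEM/10% FBS, incubated 72 h at 37 C with pin-transferred compounds across a concentration series. Viability by CellTiter-Glo luminescence; concentration-response curves fitted after normalization.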
SW480 rerep: A quantitative high throughput screen for small molecules that induce DNA re-replication in SW480 colon adenocarcinoma cells; SW480 DNA re-replication, Hoechst DNA content imaging, 48 h; Potency, µM (titrated, usually from 46.1 µM), most hits filed as activators; 1.8% of 340,000 active; further: nearly all actives have a fitted effect of over 55% in size
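Cells (250 per well) received 23 nL compound or DMSO by pin tool and were kept 48 hr at 37 C, 5% CO2. Nuclei were then stained with Hoechst for 40 min and scanned for DNA content.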
HT1080NT lethal: qHTS for induction of synthetic lethality in tumor cells producing 2HG: qHTS for the HT-1080-NT fibrosarcoma cell line; HT-1080-NT fibrosarcoma viability, CellTiter-Glo ATP luminescence, 48 h; AID 686970, 2013; 1.6% of 360,000 active; Potency, µM (series often up to 46.1 µM), actives largely listed as cytotoxic;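 further: NT is the 2HG producing partner of a matched IDH1 knockdown line; nearly all actives have a fitted effect of over 55% in size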
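750 cells/well, RPMI + 5% FBS; 2 h settle, compound pin-transfer, 48 h at 37 degrees C. CellTiter-Glo 10 min RT, luminescence. Normalized to DMSO and media-only wells.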
KB-V1 MDR tox: qHTS assay for MDR1-selective chemotherapeutics: Primary screen using the drug-selected MDR subline cells KB-V1 | KB-V1 MDR cells viability, CellTiter-Glo, 72 h | Potency, µM (highest dose often 46.1 µM), hits mostly cytotoxic | 3.4% of 400,000 active | AID 1347076, 2019; further: nearly all actives have a fitted effect of over 60% in size
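In this primary screen, KB-V1 cells overexpressing P-gp are incubated with library compounds (lowest to highest concentration) for 72 h at 37 degrees C before a luminescent ATP viability read.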
MCF10A rereplic: A quantitative high throughput screen for small molecules that induce DNA re-replication in MCF 10a normal breast cells; MCF 10A DNA re-replication, Hoechst nuclear intensity, 48 h; Potency, µM (series often up to 46.1 µM), most hits filed as activators; 2.9% of 350,000 active; AID 624296, 2012; further: nearly all actives have a fitted effect of over 50% in size
Each line names hits and unclear results; the compound was inactive in the other large screens. Hits are enriched below; roughly 7.9% of the tested compounds scored in any of these assays. The call rests on the fitted dose curve; in most records, active means well fitted curve in the direction sought with a large enough effect; inconclusive means small, poorly fitted or top-dose-only effect, or another doubt; inactive means no such curve, though single readings can be large; an effect the other way counts as inactive or inconclusive.

O=C(CN1C(=O)C2CCc3[nH]c4ccccc4c3C2C1=O)N1CCCC1 (stereo unspecified)	none
COc1cc(Cl)c(CNC[C@H]2O[C@@H](n3cnc4c(=O)[nH]c(N)nc43)[C@H](O)[C@@H]2O)c(Cl)c1O	none (no result: SW480 rerep, MCF10A rereplic)
COc1ccc(C2c3ccc4ccccc4c3Oc3ncn(CCCO)c(=N)c32)cc1OC (stereo unspecified)	HT1080 IDH1KD tx 5.17µM, KB-3-1 cytotox inconclusive, SW480 rerep 18.4µM, HT1080NT lethal 7.31µM, KB-V1 MDR tox inconclusive, MCF10A rereplic 18.4µM
Cc1cc(NC(=O)c2cnn(-c3ccccc3)c2-n2cccc2)ccc1Br	KB-V1 MDR tox inconclusive (no result: HT1080 IDH1KD tx, SW480 rerep, HT1080NT lethal, MCF10A rereplic)
Cc1cc(C(=O)N2CCCC(C(=O)c3ccc(Cl)cc3C)C2)no1 (stereo unspecified)	SW480 rerep 23µM, KB-V1 MDR tox inconclusive, MCF10A rereplic inconclusive
Cc1oc(-c2ccccc2F)nc1CN1CCC(C(=O)NCc2ccco2)CC1	none
CC(=O)c1ccc(NC(=O)C(C)O/N=C(\N)c2ccccc2)cc1 (stereo unspecified)	KB-V1 MDR tox 23.1µM
CCC1CCc2sc(C(=O)NCc3ccccn3)cc2C1 (stereo unspecified)	HT1080 IDH1KD tx inconclusive, SW480 rerep inconclusive, MCF10A rereplic inconclusive
COc1cc(/C=C/C(=O)c2ccc([N+](=O)[O-])o2)ccc1O	HT1080 IDH1KD tx inconclusive, SW480 rerep 0.058µM, HT1080NT lethal 18µM, MCF10A rereplic inconclusive
Oc1ccccc1/C=N/NC(=S)NC1CC2C=CC1C2 (stereo unspecified)	HT1080 IDH1KD tx inconclusive, KB-3-1 cytotox inconclusive, HT1080NT lethal inconclusive, MCF10A rereplic 10µM
c1ccc(CN2CCC3(CC2)Nc2ccccc2CO3)cc1	HT1080NT lethal inconclusive
Cc1ccc(C(=O)NCCOc2ccc(Cl)cc2)cc1	none
Cc1ccc(NC(=O)c2ccccc2OCc2c(C)noc2C)cc1S(=O)(=O)N(C)C	KB-V1 MDR tox 2.3µM
O=[N+]([O-])c1cccc2nc3ccccc3c(NCCCn3ccnc3[N+](=O)[O-])c12	HT1080 IDH1KD tx 0.082µM, SW480 rerep inconclusive, HT1080NT lethal inconclusive, KB-V1 MDR tox 0.73µM, MCF10A rereplic inconclusive
CCN(CC(=O)NCc1ccc(F)cc1)C(=O)COc1ccc(C)c(C)c1	KB-V1 MDR tox 18.4µM
O=C(Nc1ccc(-c2csc(Nc3cccc(C(F)(F)F)c3)n2)cc1)c1ccccc1	KB-3-1 cytotox inconclusive, SW480 rerep inconclusive, MCF10A rereplic 18µM
COc1ccc(Oc2ccc(/C=C/C(=O)c3cccc(OC)c3)cc2[N+](=O)[O-])cc1	HT1080 IDH1KD tx inconclusive, KB-3-1 cytotox inconclusive, SW480 rerep inconclusive, HT1080NT lethal inconclusive, KB-V1 MDR tox inconclusive, MCF10A rereplic 6.51µM
C=CCOC(=O)C1=C[C@@H](c2csc3ccccc23)C[C@@H](OCc2ccc(CO)cc2)O1	KB-3-1 cytotox inconclusive, MCF10A rereplic inconclusive
CC1CCCN(CC(=O)Nc2ccc(S(=O)(=O)NC3CCCCC3)cc2)C1 (stereo unspecified)	HT1080 IDH1KD tx inconclusive, HT1080NT lethal inconclusive, KB-V1 MDR tox inconclusive, MCF10A rereplic 16µM
COc1cc(CNn2c(C)n[nH]c2=S)cc(Cl)c1OCc1ccc(F)cc1	KB-V1 MDR tox inconclusive
COCCOC(=O)c1c(C)oc2ccc(OS(C)(=O)=O)cc12	KB-3-1 cytotox inconclusive, KB-V1 MDR tox inconclusive
CC(=O)Nc1ccc(NC(=O)c2ccc(-c3c(C)noc3C)c3ccoc23)cc1	none (no result: SW480 rerep, MCF10A rereplic)
Cc1ccc(NC(=O)COC(=O)c2ccccc2OCC(=O)Nc2ccc(Br)cc2)c(C)c1	none (no result: HT1080 IDH1KD tx, SW480 rerep, HT1080NT lethal, MCF10A rereplic)
C[C@H]1c2cccc(O)c2C(O)=C2C(=O)C3(O)C(O)=C(C(N)=O)C(=O)[C@@H](N(C)C)[C@@H]3[C@@H](O)[C@@H]21 (stereo partly specified)	HT1080 IDH1KD tx inconclusive, SW480 rerep inconclusive, HT1080NT lethal inconclusive
Cn1cc(C(=O)c2ccc(Cl)cc2)cc1-c1nc2ccccc2n1C	HT1080 IDH1KD tx inconclusive, HT1080NT lethal inconclusive, KB-V1 MDR tox 13µM, MCF10A rereplic inconclusive
CCC/C(O)=C1\C(=O)CC(C)(C)CC1=Nc1cccc([N+](=O)[O-])c1	MCF10A rereplic inconclusive
CCCC(=O)N(CCc1ccc(OC)cc1)Cc1nc2ccccc2c(=O)[nH]1	HT1080 IDH1KD tx inconclusive, HT1080NT lethal inconclusive, KB-V1 MDR tox 15µM
OC[C@@H]1CN(Cc2ccccc2)C[C@H](n2cnc3c(NCc4ccc(F)cc4)ncnc32)O1	KB-V1 MDR tox inconclusive (no result: SW480 rerep, MCF10A rereplic)
C/C(=N\Nc1nc2ccccc2c(=O)n1O)c1ccco1	KB-3-1 cytotox 20.6µM, KB-V1 MDR tox 14.6µM
CCN1C=C(C(=O)OC)C(c2cccc(OC)c2OC)C(C(=O)OC)=C1	SW480 rerep 16.4µM, KB-V1 MDR tox inconclusive, MCF10A rereplic inconclusive
CN1CCN(C(=O)/C(=C\c2ccccc2)c2ccccc2)CC1	none
COc1cc(Cl)c(CNC[C@H]2O[C@@H](n3cnc4c(N)ncnc43)[C@H](O)[C@@H]2O)c(Cl)c1O	MCF10A rereplic 7.3µM
COc1ccc(-c2ccc(OC)cc2)cc1	none
COc1ccc(C2c3ccc4ccccc4c3Oc3ncn(CCN4CCOCC4)c(=N)c32)cc1OC (stereo unspecified)	none
CCN(CC(=O)Nc1ccc(NC(C)=O)cc1)C(=O)C1CCN(C(=O)c2ccccc2C)CC1	SW480 rerep 3.66µM
Cc1ccc(NC(=O)C2CCN(S(=O)(=O)c3cccs3)CC2)cc1	none
Cc1ccc2c(=O)n3c(nc2c1)C(Cc1ccccc1)NC(=O)c1cc2ccccc2cc1-3 (stereo unspecified)	HT1080 IDH1KD tx 5.8µM, KB-3-1 cytotox 12µM, HT1080NT lethal 6.5µM, KB-V1 MDR tox inconclusive (no result: SW480 rerep, MCF10A rereplic)
COc1ccc(C2Nc3ccccc3C(=O)N2c2cccc3ccccc23)cc1COc1c(C)cccc1C (stereo unspecified)	KB-3-1 cytotox 13µM (no result: HT1080 IDH1KD tx, SW480 rerep, HT1080NT lethal, MCF10A rereplic)
COc1ccc(-c2csc(C(O)c3ccc(F)cc3)n2)cc1 (stereo unspecified)	HT1080 IDH1KD tx inconclusive, HT1080NT lethal inconclusive (no result: SW480 rerep, MCF10A rereplic)
Cc1ccc(-n2c(C)cc(C=C(C#N)C#N)c2C)cc1	none
CCOC(=O)[C@]12CCC=C1N(Cc1cccc3ccccc13)C(=O)[C@H](CC(=O)NCCc1ccccc1OC)C2	KB-3-1 cytotox inconclusive, KB-V1 MDR tox 15µM (no result: SW480 rerep, MCF10A rereplic)
Cc1cc(C)c(CN2CCC(CO)(CCOc3ccccc3)CC2)cc1C	HT1080 IDH1KD tx inconclusive, SW480 rerep inconclusive, HT1080NT lethal inconclusive, MCF10A rereplic inconclusive

Compound activity deposited in PubChem by National Center for Advancing Translational Sciences (NCATS).
